From PubChem BioAssay (NCI) come the findings set out here.

Several values for one entry are separate records, joined by “and”; a condition that tells them apart may be missing. Identical values can stand only once. This is part of a sample that, as a whole, favours compounds with a hit. Of some 83,000 tested, about 20% had one in any assay.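 96-well plates, one dose, 48 hours. Percent growth reported; active if below 10.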 Activity calls are given as the source filed them.

The subject of the first assay is LOX IMVI melanoma. Description: NCI-60 one-dose screen, 48 h (100 = growth as untreated, 0 = no growth, -100 = all killed). The following applies: 10 µM. The protocol: Growth inhibition of the LOX IMVI human tumor cell line is measured as a screen for anti-cancer activity. Cells are grown in 96 well plates and exposed to the test compound for 48 hours. Compounds are tested at a single concentration, which is 10^-5 M for most compounds. The reported endpoint is percent growth (GI% or GIPRCNT), where numbers from 0 - 100% represent growth inhibition, and numbers from -100% - 0 represent cell death. For example, a value of 40 represents 60% growth inhibition. A value of 0 means no net growth occurred over the course of the experiment. A value of -40 indicates 40% of cells at the beginning of the experiment died by the end of the experiment. A value of -100 means all cells are dead at the end of the experiment.
NCI-60 Human Tumor Cell Lines Screen was performed using the standard one-dose NCI protocol, which is described in more detail at https://dtp.cancer.gov/discovery_development/nci-60/default.htm.
Compounds with GIPRCNT values below 10 were considered active. Activity score was based on GIPRCNT using the following formula: […]
Score is 0 for GIPRCNT values of 100 or above, 50 for GIPRCNT values of 0, and 100 for GIPRCNT values of -100.
In the case of `O=C(Nc1cccc(Br)c1)Oc1cccc2cccnc12`, the growth was 102% (inactive).

Still in this assay, the particulars now being: 10 µM unless noted.
Regarding `CC(C)(C)CC(C)(C)c1ccc(OCCSC(=N)N)cc1`, the growth is 8.68% (active).
For the compound `O=C1c2ccccc2C(=O)N1c1ccccc1`, the growth is 104% (inactive).
Take `Cc1ccc2nc(C[n+]3ccc4ccccc4c3)ccc2c1`: the growth was 68.4% (inactive).
For `CN(C)C(=O)SC1=C(c2c(Cl)cccc2Cl)C(=O)c2ccccc21`, the growth was -48% (active).
Regarding `COc1cc(/C=C/C(C)=O)ccc1O`, the growth was 104% (inactive).
As for `CC1=CC(O)C2CC1C2(C)C` (stereo not given), the growth is 98% (inactive) and 105% (inactive).
The same measure, in the same setting: the value for `COc1cc(/C=C(/C)C[N+](=O)[O-])ccc1O` was 47.5% (inactive); that for `COc1ccccc1/C=C\C(=O)c1ccccc1` was 28.6% (inactive); that for `C/C=C1\SC(=S)NC1=O` was 101% (inactive).
For the compound `C[N+](C)=c1ccc2nc3c(cc(NCCCNc4cc5oc6cc(=[N+](C)C)ccc-6nc5c5ccccc45)c4ccccc43)oc-2c1`, the growth was -45.5% (active).
The same measure, in the same setting: the value for `O=C(/C=C/C=C/c1ccccc1)c1ccco1` was 64.8% (inactive); that for `Cc1ccnc2c1ccc1c(C)ccnc12` was 2.99% (active).
As for `COc1ccc(-c2cscc2N)cc1`, the growth is 45.7% (inactive).
With `CCOc1ccc(-c2nc3ccc(-c4nc5ccc(N6CCN(C)CC6)cc5[nH]4)cc3[nH]2)cc1`, the growth is -88% (active).
Still for that read-out and setting: as for `O=C(Nc1cccc(Br)c1)Oc1ccc(Cl)c2cccnc12`, the figure is 4.16% [100 µM] (active).
Consider `Cc1ccnc(NC(c2ccccc2)c2ccc3cccnc3c2O)c1` (stereo not given), for which the growth is 28.1% (inactive).
On to `O=C1c2cccnc2-c2nccc3c2c1nc1cc(Br)ccc13`, for which the growth is -45.9% (active) and -71.1% (active).
Same read-out and setting: the value for `Nc1nc(N)c2c(ccc3c2ccn3Cc2cccc([N+](=O)[O-])c2)n1` was -83.4% (active); that for `CN(C)C(=O)c1ccc(SC(=S)NCc2ccccc2)cc1` was 87.5% (inactive).
For `CC(=O)Nc1cccc2cc(O)ccc12`, the growth is 104% (inactive) and 106% (inactive).
As to `Cn1c2c(c3ccccc31)CCN1C[C@@H]3CCCC[C@H]3C[C@@H]21`, the growth was 15.6% (inactive).
The same measure, in the same setting: as for `Nc1nc(N)c2nc(CNc3ccc(C(=O)NC(CCC(=O)O)C(=O)O)cc3)cnc2n1` (stereo not given), the figure is 12% (inactive) and 13.1% (inactive); as for `O=Nc1ccccc1N=O`, 60% (inactive); as for `CN(C)CCOc1ccc2c(c1)C(=O)/C(=C\c1ncc([N+](=O)[O-])n1C)C2`, -41.9% (active).
Still for that read-out and setting: as for `O=C1OCc2cccc3cccc1c23`, the figure is 103% (inactive).
Take `N#CSCc1ccc(CSC#N)c(Cl)c1`: the growth is 46.6% (inactive).
With `Cc1ccc2c(ccc3c[n+]4c5ccccc5ccc4n32)c1`, the growth is 22.5% (inactive).
On to `N#CSCc1ccc(Cl)c(CSC#N)c1`, for which the growth is 19.9% (inactive).
On the same count and under the same terms, as for `CCN1/C(=C\c2cc[n+](CC)c3ccccc23)C=Cc2ccccc21`, the figure is 4.04% (active); as for `Oc1c(Br)cc(Cl)cc1C(c1cc(Cl)cc(Br)c1O)C(Cl)(Cl)Cl`, 34.3% (inactive); as for `Oc1c(Br)c(Br)c(O)c(Br)c1Br`, 90.9% (inactive).
`Nc1ccc(SSc2ccc(N)cc2)cc1`: the growth was 79.6% (inactive).
Turning to `COc1ccc(N=N/N=c2\sc3cc(OC)ccc3n2C)cc1`, the growth is 105% (inactive).
For the compound `CCC(=O)Sc1ccccc1C(=O)Nc1ccc(Cl)cc1`, the growth is 42.2% (inactive).
Consider `NC(=O)/C=C/C(=O)c1c(Cl)cccc1Cl`, for which the growth is -43.5% (active).
In the case of `Nc1ncnc2c1ncn2C1OC(CO)C(O)C1O` (stereo not given), the growth was 106% (inactive) and 57.2% (inactive) and 94.6% (inactive).
Same read-out and setting: as for `Oc1ccc(/C=N/NC(=S)Nc2ccccc2)nc1`, the figure is -18.7% (active).
As to `N#Cc1ccc([N+](=O)[O-])o1`, the growth was 108% (inactive).

Staying with this assay, now noted: 100 µM.
Turning to `O=C(Nc1cccc(Br)c1)Oc1cccc2cccnc12`, the growth is -3.16% (active).
